# D3 ag: qHTS of D3 Dopamine Receptor Agonist: qHTS | D3R DiscoveRx beta-arrestin cells, luminescence, 90 min | max activation, % | D(3) dopamine receptor (Homo sapiens), P35462 | hit rate 0.58% among 410,000; in the data active means max activation above about 30%; further: 0% is about no effect
#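 Cells at 1500/well, incubated overnight, then treated with pinned compounds (dopamine as control) for 90 min at 37 degrees C. DiscoveRx reagent added for 30 - 60 minutes at room temperature; luminescence read.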
# DRD3 antagonist: qHTS of D3 Dopamine Receptor Antagonist: qHTS. max response, negative = inhibition, %. D3R cells, DiscoveRx beta-arrestin luminescence, antagonist mode; hits give low values. D(3) dopamine receptor (Homo sapiens), P35462. AID 652054, 2013. hit rate 2.5% among 360,000; in the data active means max response below about -50%; inconclusive means no clear call, values can overlap the other calls; further: on the % scale 0 is the no-effect control and ±100 the full control effect
#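 Cells plated overnight at 1500 cells/well, then exposed to library compounds with dopamine controls for 90 minutes at 37 degrees C. DiscoveRx reagent added for 30–60 minutes at room temperature; luminescence read, quantitative HTS format.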
# IL1B secr inh: qHTS for Inhibitors of Inflammasome Signaling: IL-1-beta AlphaLISA Primary Screen. THP-1 LPS/ATP IL-1B secretion, AlphaLISA, 16 h; hits give low values. activity change, % at 57.5 µM. hit rate 4.7% among 360,000. AID 743279, 2014; in the data active means activity change below about -50%; inconclusive means mostly about -30% to -49%; further: on the % scale 0 is the no-effect control and ±100 the full control effect
#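 THP-1 cells pretreated 1 hr with compounds (up to 57.5 uM final), then stimulated with LPS (250 ng/mL final) plus ATP (1.25 mM final); secreted IL-1B measured by AlphaLISA after 16 hr, decreased signal indicating inhibition.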
# DT40 TDP1 no CPT: qHTS for Inhibitors of human tyrosyl-DNA phosphodiesterase 1 (TDP1): qHTS in cells in absence of CPT. DT40 Tdp1-/- hTDP1 cells, no CPT, ATP luminescence, 48 h. Potency, µM (series often up to 46.2 µM), inactives show at the highest dose activity change, negative = growth inhibition, actives largely listed as inhibitors. hit rate 15% among 420,000. AID 686978, 2013; further: potency means the concentration at half of the fitted maximal effect; on the % scale 0 is the no-effect control and ±100 the full control effect; nearly all actives have a fitted effect of over 55% in size
#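 Cells were dispensed at 400 per well, compounds added by pin tool, plates incubated ≥48 hr at 37 °C, then CellTiter-Glo added for 30 min at room temperature before luminescence reading. Line: DT40 Tdp1-/- complemented with hTDP1; camptothecin omitted.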
# TDP1 cell CPT: qHTS for Inhibitors of human tyrosyl-DNA phosphodiesterase 1 (TDP1): qHTS in cells in presence of CPT | chicken DT40 Tdp1-/-;hTDP1 cells + 20 nM CPT, ATP luminescence, 48 h | Potency, µM (series often up to 46.2 µM), for the others: at the highest dose activity change, negative = growth inhibition, usual class: inhibitors | hit rate 12% among 420,000 | AID 686979, 2013; further: potency means the concentration at half of the fitted maximal effect; on the % scale 0 is the no-effect control and ±100 the full control effect; nearly all actives have a fitted effect of over 55% in size
#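 Cell growth measured by CellTiter-Glo luminescence after a minimum 48 h, 37 C compound exposure with 20 nM CPT in Tdp1-knockout DT40 cells stably expressing hTDP1, seeded 400/well; qHTS titration format.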
# ClpP mod: qHTS Assay for Activators of ClpP; purified B. subtilis ClpP, FRET peptide cleavage, 20 min; Potency, µM (highest dose often 57.5 µM), for inactives: at the highest dose activity change, negative = active; hit rate 1.9% among 340,000; active means well fitted falling curve with a large enough effect; inconclusive means small, poorly fitted or top-dose-only effect; inactive means no such curve, though single readings can be large or run the other way; further: potency means the concentration at half of the fitted maximal effect; the source files actives as falling curves though it sought activators and does not explain the sign; nearly all actives have a fitted effect of over 65% in size
# Target sequence (P80244 whole entry, looked up): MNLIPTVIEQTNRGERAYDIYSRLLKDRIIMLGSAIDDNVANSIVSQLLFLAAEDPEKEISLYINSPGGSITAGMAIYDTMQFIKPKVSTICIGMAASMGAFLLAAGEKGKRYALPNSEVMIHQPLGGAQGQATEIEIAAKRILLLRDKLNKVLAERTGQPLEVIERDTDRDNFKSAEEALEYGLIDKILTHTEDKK
#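 ClpP 10 microg/mL final, pH 8 Tris/KCl buffer with BSA, glycerol, Tween-20; compound pinned in; FRET-FV substrate; RT 20 min; Ex320/Em430; ΔFRET vs ADEP 5.8 microM, DMSO, no enzyme.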
# Starred values were filed as active, the others as inactive; ? = inconclusive; . = no result shown; [ ] = remark or other dose. A selection: hits, their analogues and other compounds. The true share with any hit is near 21%. Unless noted, the call rests on the fitted dose curve; in most records, active means well fitted inhibition curve with a large enough effect; inconclusive means small, poorly fitted or top-dose-only effect; inactive means flat fitted curve, though single readings scatter.
SMILES,D3 ag,DRD3 antagonist,IL1B secr inh,DT40 TDP1 no CPT,TDP1 cell CPT,ClpP mod
Cc1cc(C)c(NC(=O)/C(=C/c2ccco2)c2ccccc2)c(C)c1,-3,3,21,?,?,-1%
CN(C)c1ccc(/C=N/N(CCC#N)C2=NS(=O)(=O)c3ccccc32)cc1,-5,-4,23,?,10%,.
COc1ccc(NC(=S)Nc2cccc(S(=O)(=O)N3CCCCC3)c2)cc1,3,34,3,?,?,-2%
COc1ccc(-n2c(=O)c(C)nc3cnc(N(C)C)nc32)cc1,.,.,.,-30%,-16%,.
Cc1ccc(C(=O)OCC(=O)N(CC(C)C)c2c(N)n(Cc3ccccc3)c(=O)[nH]c2=O)o1,5,12,-4,-9%,-5%,-19%
CC(C)Cc1nn2c(=O)cc(COC(=O)c3cccc(NS(C)(=O)=O)c3)nc2s1,-18,.,.,-1%,3%,1%
c1ccc(-c2noc(-c3ccc4ccccc4c3)n2)nc1,-2,21,15,23µM*,?,5%
Clc1ccc[n+](CCCCC[n+]2cccc(Cl)c2)c1,.,.,.,?,?,-15%
O=C(c1ccco1)N1CCN(C(=O)c2ccco2)C1=S,-18,-23,-100*,5.8µM*,2.6µM*,1%
COC(=O)c1cc2oc3ccccc3c2n1CC(=O)Nc1ccccc1OC,2,0,53,-14%,7%,-22%
CC(C)CCn1nnnc1C(c1ccc(F)cc1)N1CCN(C(=O)c2ccco2)CC1 (stereo not drawn),0,-76*,-10,?,-18%,1%
Cc1cccc(NC(=S)NCCc2c[nH]c3ccccc23)c1,0,?,2,?,?,1%
CCOC(=O)CCc1c(C)nc(SCCN2CCCC2)c(C#N)c1C,-8,-56*,9,-11%,-23%,-1%
COC(=O)c1ccc(C(=O)OC)c(=O)[nH]1,-2,-7,11,-2%,14%,4%
Cc1[nH]c(=O)[nH]c(=O)c1Sc1ccccc1[N+](=O)[O-],-9,-4,20,-7%,-20%,.
CC(C)c1ccc(OCC(=O)NC2CCCC2)cc1,1,18,3,16%,2%,0%
Cc1nc2ccccc2n1CC(O)COC1CCCCC1 (stereo not drawn),0,-28,11,21µM*,18µM*,-1%
CC(C)c1ccc(NC(=S)NCCc2c[nH]c3ccccc23)cc1,-1,13,-53*,26µM*,?,-2%
C[C@H](O)[C@@H]1CN2CCc3c([nH]c4ccc(-c5ccc6c(c5)OCO6)cc34)[C@@H]2C[C@@H]1N(C)C(=O)Nc1ccc(F)cc1,-4,-9,-10,5.2µM*,2.9µM*,-18%
CC(=O)c1ccc(OCc2cn(CC(=O)c3ccc(O)cc3)nn2)cc1,-9,-13,18,5%,1%,-2%
CCOc1ccc(NCc2cc3cc(OC)ccc3[nH]c2=O)cc1,-5,-4,45,21µM*,5.8µM*,0%
CCCS(=O)(=O)c1c(S(=O)(=O)CCC)c2cc(C(C)(C)C)ccn2c1C(=O)c1ccccc1,17,.,.,16µM*,18µM*,-4%
O=C(COc1ccc(Cl)cc1Cl)N(Cc1ccco1)C1CCS(=O)(=O)C1 (stereo not drawn),1,-25,2,-16%,-23%,1%

# Bioassay records (PubChem)
